Compound activity deposited in PubChem by several laboratories.
Sampled rows, rich in hits. Any-hit rate of the full collection: about 1.9%.
EP2 mod: EP2 receptor modulators, cAMP readout, primary screen, cell-based, HTRF cAMP, PGE2 stimulation | actives 0.83% (n = 260,000) | EP2-expressing cells, cAMP HTRF FRET, PGE2 co-stimulation | induction, % at 25 µM;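 active means compounds whose cAMP rise, as percent of the full-agonist control response, exceeds 60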;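 further: rat C6 glioma line stably carrying human EP2 under a CMV promoter; the protocol text gives 20 µM as final concentration; 100% = response of wells given 1 µM PGE2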
Target sequence (P43116 whole entry, looked up): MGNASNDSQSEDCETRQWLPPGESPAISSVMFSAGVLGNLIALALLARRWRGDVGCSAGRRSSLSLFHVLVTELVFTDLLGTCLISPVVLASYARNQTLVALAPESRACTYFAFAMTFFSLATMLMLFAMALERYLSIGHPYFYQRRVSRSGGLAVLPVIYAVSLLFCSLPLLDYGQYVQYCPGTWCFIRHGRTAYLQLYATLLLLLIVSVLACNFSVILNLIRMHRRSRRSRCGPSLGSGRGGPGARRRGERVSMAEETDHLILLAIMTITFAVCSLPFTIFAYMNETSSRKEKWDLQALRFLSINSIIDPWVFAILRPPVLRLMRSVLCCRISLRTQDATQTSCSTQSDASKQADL
PGE2 EP2 inh: human EP2 receptor antagonists, primary screen, TR-FRET cAMP, C6 glioma cells; Prostaglandin E2 receptor EP2 subtype (Homo sapiens), P43116; actives 0.52% (n = 260,000); C6 glioma cells expressing human EP2; cells stimulated with saturating PGE2; inhibition, % at 25 µM;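 active means percent inhibition above 40 after rounding to a whole number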;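 further: rat C6 glioma host cells with rolipram phosphodiesterase inhibitor present; the protocol text gives 20 µM as final concentration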
S1P3 antag: S1P3 receptor antagonists, primary screen, cell-based | inhibition, % at 4.98 µM | actives 0.27% (n = 170,000) | CHO S1P3 NFAT-BLA reporter, FRET fluorescence, antagonist mode;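 active means inhibition above the plate cutoff, the mean inhibition of test wells on that plate plus 3 SD, cut at about 28% in these data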;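 further: cells challenged with S1P at its EC80 of 0.8 µM; blue over green emission ratio from cleaved BLA substrate after 4 h stimulation; 0% = S1P-stimulated wells and 100% = unstimulated DMSO-only wells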
S1P4 ag: S1P4 receptor agonists, primary screen, cell-based; actives 0.35% (n = 220,000); activation, % at 4.98 µM; S1P4-expressing cell line, agonist reporter assay; in the data active means activation above about 11%;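 further: 0% = DMSO vehicle and 100% = reference agonist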
Target sequence (O95977 whole entry, looked up): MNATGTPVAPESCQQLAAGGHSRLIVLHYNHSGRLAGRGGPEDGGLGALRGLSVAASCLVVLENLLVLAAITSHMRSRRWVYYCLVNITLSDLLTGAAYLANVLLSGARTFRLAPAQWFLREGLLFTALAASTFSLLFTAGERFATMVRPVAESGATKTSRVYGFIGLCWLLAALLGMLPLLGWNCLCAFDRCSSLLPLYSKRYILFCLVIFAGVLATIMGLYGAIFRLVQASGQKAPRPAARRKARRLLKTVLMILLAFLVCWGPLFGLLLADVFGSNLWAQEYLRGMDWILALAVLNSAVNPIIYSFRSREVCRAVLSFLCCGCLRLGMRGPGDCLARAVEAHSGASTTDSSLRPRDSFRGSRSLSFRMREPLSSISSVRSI
S1P4 antag: S1P4 receptor antagonists, primary screen, cell-based. Sphingosine 1-phosphate receptor 4 (Homo sapiens), O95977. S1P4-expressing cells, antagonist mode, reporter read-out. inhibition, % at 4.98 µM. actives 0.26% (n = 220,000); in the data active means inhibition above about 29%;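 further: 0% = wells stimulated with agonist and 100% = vehicle wells without agonist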
Pf gamet viab: late stage P. falciparum gametocyte viability inhibitors, primary screen, ATP luminescence, HTS; P. falciparum stage V gametocytes, 24 h; inhibition, % at 10.9 µM; actives 0.065% (n = 150,000);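 active means inhibition above the mean plus 3 SD of compounds within the control limits, set per campaign, cut at about 38% in these data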;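 further: 0% = DMSO wells and 100% = medium only without gametocytes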
EP2 cAMP induct: cAMP induction in EP2, EP4, beta2-AR and parental cells, confirmation, counter-screen for EP2 modulator project, cell-based, five parallel assays, C6 glioma, HEK293; calls only at 20 µM (by protocol); shares compounds with EP2 mod; AID 1080, 2008; actives 47% (n = 1,300); cAMP HTRF induction; plus low (about EC15) PGE2 agonist;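 active means cAMP induction above 50% in the main assay while under 30% in all four parallel counter assays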;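 further: rat C6 glioma cells stably expressing human EP2 receptor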
* marks the source's active call; other numbers are inactive results; i = inactive; nt = not tested or not shown; + = active, no number.

SMILES | EP2 mod | PGE2 EP2 inh | S1P3 antag | S1P4 ag | S1P4 antag | Pf gamet viab | EP2 cAMP induct
COc1ccc(/C(O)=C2/C(=O)C(=O)N(Cc3cccnc3)C2c2ccc(OC)c(OC)c2)c(C)c1 (stereo not drawn) | 27.1 | 11.9 | nt | nt | nt | nt | nt
Fc1ccccc1Nc1nc2c(s1)CCc1ccccc1-2 | 79.2* | 21.2 | 8.6 | 0.8 | -10.1 | nt | +
O=C(O)c1cc2c(s1)-c1ccccc1OC2 | 85.6* | 11.6 | nt | -2.1 | -1.1 | 9.6 | i
CCOC(=O)c1c(NC(=S)Nc2ccccc2)sc2c1CCN(CC)C2 | -23.4 | 23.1 | nt | -0.8 | -7.0 | nt | nt
COc1cc(OC)cc(-c2nc(N)n[nH]2)c1 | 68.3* | 17.4 | -53.3 | -0.5 | 15.8 | 20.8 | i
CCN(c1ccccc1)S(=O)(=O)c1cc(NC(=O)Nc2ccccc2C#N)ccc1Cl | -0.1 | 6.7 | 1.6 | 0.9 | -12.2 | -31.4 | nt
CCc1nc2ccc(NC(C)=O)cc2c(=O)n1Cc1ccc(F)cc1 | -7.5 | 10.8 | nt | nt | nt | nt | nt
COc1cc(C=O)ccc1OC(=O)c1ccc(C(C)C)cc1 | 74.3* | 6.1 | -10.9 | -0.8 | -6.5 | -24.4 | i
COc1cc(S(=O)(=O)N(Cc2ccc(C)cc2)Cc2ccco2)ccc1-n1cnnn1 | 26.3 | 2.2 | nt | -3.5 | -8.4 | nt | nt
CCOC(=O)c1c(NC(=O)Cn2nnc3ccccc32)sc2c1CCC(C)C2 (stereo not drawn) | 50.2 | 10.9 | -16.3 | 1.4 | -5.8 | 9.2 | i
CC(/C=N/N1CCN(c2ccccc2)CC1)=C\c1ccccc1 | 12.8 | 7.0 | nt | 0.7 | 0.8 | nt | nt
CCOP(=O)(OCC)c1nc(-c2cccc3ccccc23)oc1NCCc1ccc(OC)cc1 | 56.0 | 5.4 | -6.7 | 1.4 | -8.8 | 14.4 | i
COc1ccc(OCC(=O)NC(=S)Nc2ccc3c4c(cccc24)CC3)cc1 | 68.2* | 18.3 | -8.1 | -0.2 | 5.0 | -3.6 | i
C=CCc1cc(C=O)cc(OC)c1OCc1ccc(Cl)cc1 | 83.1* | 1.6 | nt | 1.6 | -4.1 | 5.9 | +
CC(C)OC(=O)c1c(NC(=O)c2cccs2)sc2c1CCCC2 | 54.3 | 6.0 | 13.9 | -0.1 | -7.4 | nt | +
CN1CCC[C@H]1c1cccnc1 | 18.2 | 8.4 | nt | nt | nt | nt | nt
CCOP(=O)(OCC)c1nc(-c2ccccc2)oc1NCc1ccccc1 | 80.8* | 4.4 | 3.5 | 1.2 | -8.3 | -7.8 | +
CCOC(=O)c1c(NC(=O)COC(=O)Cn2c(C)nc3ccccc32)sc2c1CCCC2 | 55.0 | 8.5 | -11.4 | -0.9 | -5.6 | nt | +
CC1CCCCN1C(=O)/C(=C\c1ccccc1)c1ccccc1 (stereo not drawn) | 69.3* | -0.5 | nt | -0.8 | -16.2 | nt | i
Cc1cccc2cc(CN(C(=O)c3cccc(F)c3)C3CCCC3)c3nnnn3c12 | 22.6 | 11.8 | nt | nt | nt | nt | nt
COc1ccc(C(=O)N2CCN(Cc3nc4sc5c(c4c(=O)[nH]3)CCC(C(C)(C)C)C5)CC2)cc1 (stereo not drawn) | -22.5 | 8.5 | nt | nt | nt | nt | nt
CCOc1cc(C2C(C#N)=C(N)OC3=C2C(=O)CCC3)ccc1OCc1cccc(F)c1 (stereo not drawn) | 37.9 | 15.8 | nt | nt | nt | nt | nt
CCCC(=O)Nc1c(C(=O)OCC)oc2ccccc12 | 18.1 | 7.5 | -18.9 | 1.1 | -18.2 | 8.6 | nt
CCOC(=O)C1=C(Cc2ccc(F)cc2)C(=O)c2ccccc2C1=O | -13.6 | 18.3 | nt | -0.9 | 18.1 | -5.3 | nt
COc1ccc(-c2cc(C)nc(N)c2C#N)cc1 | -25.9 | 10.8 | nt | nt | nt | nt | nt
SMILES | EP2 mod | PGE2 EP2 inh | S1P3 antag | S1P4 ag | S1P4 antag | Pf gamet viab | EP2 cAMP induct
Cn1nc(-c2ccccc2)c(-c2nc(-c3cccc(C(F)(F)F)c3)no2)c1Cl | 51.2 | 9.5 | nt | 0.0 | 13.9 | nt | i
Cc1cc(C)c(S(=O)(=O)c2ccccc2)c(OC(=O)c2cc(F)c(F)cc2Cl)n1 | 73.1* | 27.9 | nt | -1.1 | -1.0 | -15.1 | i
COC(=O)c1c(NC(=O)c2ccco2)sc2c1CCC2 | 33.2 | 15.8 | nt | 1.7 | -12.6 | nt | nt
NC(N)=Nc1nc(CSCC/C(N)=N/S(N)(=O)=O)cs1 | 10.4 | 11.9 | -8.1 | 3.0 | -17.6 | nt | i
Cc1ccc2nc(-c3ccccn3)c(Nc3ccccc3C)n2c1 | 67.4* | 9.7 | 13.6 | 0.5 | -4.3 | -15.1 | i
Brc1ccc(Cn2c(-c3ccc(Br)o3)nc3ccccc32)o1 | 67.7* | 12.5 | 2.5 | 1.4 | -0.7 | -7.0 | +
C=CCc1cc(C=O)cc(OCC)c1OCc1ccc(Cl)cc1 | 86.8* | 6.0 | -1.8 | 0.6 | -7.6 | -14.6 | +
CCCOc1ccc(Cn2c(=O)oc3ccc(C)cc32)cc1OC | -63.3 | 7.1 | -6.9 | -2.9 | 7.9 | 23.8 | nt
CCc1ccc2nc(-c3cccc(C)c3)nc(SCC(=O)NCC3CCCO3)c2c1 (stereo not drawn) | 85.9* | 11.0 | nt | 0.0 | -5.8 | 3.8 | i
O=C(Nc1ccccc1N1CCCCC1)c1ccccc1F | 61.2* | 6.7 | 8.0 | 2.1 | -21.8 | 10.9 | +
CCN(CC)CCN1C(=O)c2cccc3cc(N)cc(c23)C1=O | 7.0 | 38.4 | 2.5 | 1.9 | -41.1 | nt | i
O=C(CN1CCC2(CC1)Nc1ccccc1-n1cccc12)NCc1ccco1 | -44.6 | nt | nt | nt | nt | nt | nt
Cc1cccc2c(=O)c(NC(=O)N3CCn4cnnc4C3)c[nH]c12 | -8.9 | 4.0 | nt | nt | nt | nt | nt
Cc1ccc2nc(Nc3ccc4[nH]c(=O)[nH]c4c3)c(-n3nc(C)cc3C)nc2c1 | 85.8* | 6.9 | 23.8 | 3.1 | 7.9 | nt | i
Cn1c(N2CCC(C(=O)NCc3cccs3)CC2)nc2ccccc21 | -38.0 | 5.1 | nt | nt | nt | nt | nt
C#CCOc1ccc(-c2nc3cnccn3c2NCCOC)cc1OC | -46.4 | nt | nt | nt | nt | nt | nt
O=C(C[C@@H](C(=O)O)N1CCOCC1)c1ccccc1 | 25.5 | 13.5 | nt | nt | nt | nt | nt
CC(C)N(C(=O)CSc1nnc(-c2ccccc2Cl)o1)C(C)C | -43.5 | 10.7 | nt | nt | nt | nt | nt
CC(Oc1ccccc1)C(=O)OCC(=O)NC(=O)NCc1ccco1 (stereo not drawn) | -14.8 | 3.8 | nt | 0.4 | -7.0 | nt | nt
COC(=O)Cn1c2ccc(Cl)cc2c2nc(C)sc21 | -19.2 | 8.9 | -2.3 | 2.7 | 4.9 | -20.2 | nt
CC1CN(c2nc3c(c(=O)[nH]2)CCN(Cc2cccc(Oc4ccccc4)c2)C3)CC(C)O1 (stereo not drawn) | 15.5 | nt | nt | nt | nt | nt | nt
